{"source": "ChEMBL document CHEMBL2218924", "about": "“A broad activity screen in support of a chemogenomic map for kinase signalling research and drug discovery” (Biochem J, 2013)"}
{"biological_target": "Ribosomal protein S6 kinase beta-1 (Homo sapiens) (UniProt P23443)", "sequence (P23443 whole entry, looked up)": "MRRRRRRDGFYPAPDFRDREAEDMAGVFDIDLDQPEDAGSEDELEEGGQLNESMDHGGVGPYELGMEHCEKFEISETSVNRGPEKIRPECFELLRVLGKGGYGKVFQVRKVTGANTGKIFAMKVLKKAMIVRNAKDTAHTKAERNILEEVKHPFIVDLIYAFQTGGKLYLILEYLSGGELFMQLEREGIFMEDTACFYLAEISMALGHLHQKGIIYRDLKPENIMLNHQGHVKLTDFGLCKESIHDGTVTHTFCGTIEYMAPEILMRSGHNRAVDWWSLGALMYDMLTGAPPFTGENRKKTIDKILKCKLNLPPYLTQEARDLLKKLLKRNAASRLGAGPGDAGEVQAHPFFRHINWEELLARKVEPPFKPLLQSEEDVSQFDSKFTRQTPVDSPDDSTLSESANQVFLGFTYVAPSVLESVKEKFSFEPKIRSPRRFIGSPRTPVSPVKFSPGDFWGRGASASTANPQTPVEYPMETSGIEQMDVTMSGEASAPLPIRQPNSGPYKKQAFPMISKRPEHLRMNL", "conditions": "at 1 µM", "units": {"residual activity": "%"}}
{"smiles": "O=C(c1cc2cc(O)ccc2[nH]1)c1cc2cc(O)ccc2[nH]1", "residual activity": 73}
{"smiles": "O=C1Nc2ccccc2/C1=C\\c1c(Cl)[nH]c2ccccc12", "residual activity": 87}
{"smiles": "c1ccc(-c2cnc(Nc3ccc(OCCN4CCCC4)cc3)s2)cc1", "residual activity": 61}
{"smiles": "O=C(NC(NC(=S)Nc1ccc(F)c([N+](=O)[O-])c1)C(Cl)(Cl)Cl)C(c1ccccc1)c1ccccc1", "note": "(centres undefined)", "residual activity": 141}
{"smiles": "CCCCc1c(-c2ccc(O)cc2)[nH]c2nccnc12", "residual activity": 88}
{"smiles": "O=c1c(-c2ccc(F)cc2)c(-c2ccncc2)[nH]n1-c1ccc(Cl)cc1", "residual activity": 129}
{"smiles": "O=C(Nc1ccc(Cl)cc1)c1ccccc1NCc1ccncc1", "residual activity": 135}
{"smiles": "Cn1sc(=O)n(Cc2ccccc2)c1=O", "residual activity": 67}
{"smiles": "Fc1ccc(-c2nc3n(c2-c2ccncc2)CCS3)cc1", "residual activity": 92}
{"smiles": "NC(=O)c1cccc(-c2cc(Nc3ccc(OC(F)(F)F)cc3)ncn2)c1", "residual activity": 97}
{"smiles": "CC(C)(C)c1nc2c3ccc(F)cc3c3c(=O)[nH]ccc3c2[nH]1", "residual activity": 47}
{"smiles": "CC(C)N(CCC(=O)c1ccc2ccccc2c1)Cc1ccccc1", "residual activity": 77}
{"smiles": "O=C1Nc2ccc(Cl)cc2/C1=C/c1cc(Cl)c(O)c(Cl)c1", "residual activity": 60}
{"smiles": "COc1ccc(Cl)cc1NC(=O)Nc1cc(C)nc2ccccc12", "residual activity": 97}
{"smiles": "Nc1n[nH]c2nc3ccccc3nc12", "residual activity": 78}
{"smiles": "O=C1NC(=O)C(c2cn(CCCO)c3ncccc23)=C1c1cnccn1", "residual activity": 91}
{"smiles": "O=C1NC(=O)C(c2cn(CCCn3ccnc3)c3ccccc23)=C1Nc1ccccc1", "residual activity": 23}
{"smiles": "Nc1nccc(-c2c(-c3ccc(F)cc3)ncn2C2CCNCC2)n1", "residual activity": 74}
{"biological_target": "Ribosomal protein S6 kinase beta-1 (Homo sapiens) (UniProt P23443)", "conditions": "at 10 µM", "units": {"residual activity": "%"}}
{"smiles": "O=C(c1cc2cc(O)ccc2[nH]1)c1cc2cc(O)ccc2[nH]1", "residual activity": 18}
{"smiles": "O=C1Nc2ccccc2/C1=C\\c1c(Cl)[nH]c2ccccc12", "residual activity": 54}
{"smiles": "O=C1C(Cl)=C(N2C(=O)CCC2=O)C(=O)c2ccccc21", "residual activity": 67}
{"smiles": "c1ccc(-c2cnc(Nc3ccc(OCCN4CCCC4)cc3)s2)cc1", "residual activity": 52}
{"smiles": "O=C(NC(NC(=S)Nc1ccc(F)c([N+](=O)[O-])c1)C(Cl)(Cl)Cl)C(c1ccccc1)c1ccccc1", "note": "(centres undefined)", "residual activity": 99}
{"smiles": "CCCCc1c(-c2ccc(OC)cc2)[nH]c2nccnc12", "residual activity": 70}
{"smiles": "CCCCc1c(-c2ccc(O)cc2)[nH]c2nccnc12", "residual activity": 54}
{"smiles": "Cn1sc(=O)n(Cc2ccccc2)c1=O", "residual activity": 57}
{"smiles": "Fc1ccc(-c2nc3n(c2-c2ccncc2)CCS3)cc1", "residual activity": 62}
{"smiles": "O=S(=O)(c1cccc2cnccc12)N1CCCNCC1", "residual activity": 25}
{"smiles": "NC(=O)c1cccc(-c2cc(Nc3ccc(OC(F)(F)F)cc3)ncn2)c1", "residual activity": 74}
{"smiles": "N#C/C(=C\\c1ccc(O)c(O)c1)C(=O)NCc1ccccc1", "residual activity": 65}
{"smiles": "CC(C)(C)c1nc2c3ccc(F)cc3c3c(=O)[nH]ccc3c2[nH]1", "residual activity": 44}
{"smiles": "CC(C)N(CCC(=O)c1ccc2ccccc2c1)Cc1ccccc1", "residual activity": 53}
{"smiles": "O=C1Nc2ccc(Cl)cc2/C1=C/c1cc(Cl)c(O)c(Cl)c1", "residual activity": 40}
{"smiles": "COc1ccc(Cl)cc1NC(=O)Nc1cc(C)nc2ccccc12", "residual activity": 62}
{"smiles": "O=c1cc(N2CCOCC2)oc2c(-c3ccccc3)cccc12", "residual activity": 63}
{"smiles": "Nc1n[nH]c2nc3ccccc3nc12", "residual activity": 47}
{"smiles": "O=C1NC(=O)C(c2cn(CCCO)c3ncccc23)=C1c1cnccn1", "residual activity": 76}
{"smiles": "O=C1NC(=O)C(c2cn(CCCn3ccnc3)c3ccccc23)=C1Nc1ccccc1", "residual activity": 6}
{"smiles": "Nc1nccc(-c2c(-c3ccc(F)cc3)ncn2C2CCNCC2)n1", "residual activity": 49}
